# The supplement of paper PMC8728848
# Only a selection was taken, and the strongest signals are over-represented in it overall.
# B1: MIC2 (Toxoplasma gondii), S8F9G8 (protein)
# chain: MRLQREAVFGLMFACGMWMWPSEVAGGGWSIVDALRKRYDTSRGGDANGVDTSGVEDVIQSESAIGAAEGCTNQLDICFLIDSSGSIGIQNFRLVKQFLHTFLMVLPIGPEEVNNAVVTYSTDVHLQWDLQSPNAVDKQLAAHAVLDMPYKKGSTNTSDGLKACKQILFTGSRPGREHVPKLVIGMTDGESDSDFRTVRAAKEIRELGGIVTVLAVGHYVKHSECRSMCGCSGTSDDDSPCPLYLRADWGQLATAIKPMLKEVCKTLPQDAICSDWSAWSPCSVSCGDGSQIRTRTEVSAPQPGTPTCPDCPAPMGRTCVEQGGLEEIRECSAGVCAVDAGCGVWGEWSAWSASCGNATRKRERTRYNDPPPQGAGRRCENQDPPVLQEQTEEATLAPCITIPPTPPEWAAWSDCTVTCGGGNRHRVRNALPPGLGSQNGESDESLVSKLWPGTDLRQEEACNTSPCPINATCGQFEEWSTCSVSCGGGLKTRSRNPWNEDQQHGGLSCEQQHPGGRTETITCNPQACPVDERPGEWAEWGECSVTCGDGVRERRRGKSLVEAKFGGRTIDQQNEALPEDLKIKNVEYEPCSYPACGASCTYVWSDWNKCVCPMGYQARHAAVKFDYRNKPCDLPTFETKACSCGETNPVPSEGTTPGAPGATGPEQPNQRPLPEGSDENETPTNEEGEQSKKESGSGIAGAIAGGVIGGLILLGAAGGASYHYYLSSSVGSPSAEIEYEADDGATKVVMEEEKETLVPVDDDSDMWME
# B2: SLP (Clostridium difficile), Q183M8 (protein)
# chain: MATTGTQGYTVVKNDWKKAVKQLQDGLKDNSIGKITVSFNDGVVGEVAPKSANKKADRDAAAEKLYNLVNTQLDKLGDGDYVDFSVDYNLENKIITNQADAEAIVTKLNSLNEKTLIDIATKDTFGMVSKTQDSEGKNVAATKALKVKDVATFGLKSGGSEDTGYVVEMKAGAVEDKYGKVGDSTAGIAINLPSTGLEYAGKGTTIDFNKTLKVDVTGGSTPSAVAVSGFVTKDDTDLAKSGTINVRVINAKEESIDIDASSYTSAENLAKRYVFDPDEISEAYKAIVALQNDGIESNLVQLVNGKYQVIFYPEGKRLETKSLEHHHHHH
# Key:
# Assay in all cases: glycan array binding signal (z-score within array); higher = stronger binding
# Conditions in all cases: glycan notation: IUPAC condensed, linker removed
# Fuc(a1-2)Gal(b1-3)GlcNAc = target: Fuc(a1-2)Gal(b1-3)GlcNAc
# Summary of the method: (§1)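 The binding signal is a Z-score computed within each array. Data were drawn from 3228 arrays in the Consortium for Functional Glycomics database, restricted to those with a known protein sequence. Scores were averaged over arrays of the same protein sequence at different concentrations or buffers, and over linkers, and negative values can be taken as non-binding.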
# [1] = target: Fuc(a1-2)Gal(b1-3)GlcNAc(b1-3)Gal(b1-4)Glc
# Summary of the method: as §1
# [2] = target: Fuc(a1-2)[GalNAc(a1-3)]Gal(b1-4)GlcNAc(b1-3)Gal(b1-4)GlcNAc
# Summary of the method: as §1
# Fuc(a1-3)GlcNAc = target: Fuc(a1-3)GlcNAc
# Summary of the method: as §1
# [3] = target: Fuc(a1-3)[Gal3S(b1-4)]GlcNAc6S
# Summary of the method: as §1
# Fuc(b1-3)GlcNAc = target: Fuc(b1-3)GlcNAc
# Summary of the method: as §1
# [4] = target: Gal(b1-3)[Fuc(a1-4)]GlcNAc(b1-3)Gal(b1-3)[Fuc(a1-4)]GlcNAc
# Summary of the method: as §1
# [5] = target: Gal(b1-3)[Fuc(a1-4)]GlcNAc(b1-3)Gal(b1-4)[Fuc(a1-3)]GlcNAc
# Summary of the method: as §1
# [6] = target: Gal(b1-4)GlcNAc(b1-2)Man(a1-6)[GlcNAc(b1-2)Man(a1-3)]Man(b1-4)GlcNAc(b1-4)GlcNAc
# Summary of the method: as §1
# [7] = target: Gal3S(b1-4)[Fuc(a1-3)]Glc6S
# Summary of the method: as §1
# Gal3S4S(b1-4)GlcNAc = target: Gal3S4S(b1-4)GlcNAc
# Summary of the method: as §1
# Gal3S6S(b1-4)GlcNAc6S = target: Gal3S6S(b1-4)GlcNAc6S
# Summary of the method: as §1
# Gal4S(b1-4)GlcNAc = target: Gal4S(b1-4)GlcNAc
# Summary of the method: as §1
# [8] = target: GlcNAc(a1-4)Gal(b1-4)GlcNAc(b1-3)Gal(b1-4)Glc
# Summary of the method: as §1
# [9] = target: GlcNAc(a1-4)Gal(b1-4)GlcNAc(b1-3)Gal(b1-4)[Fuc(a1-3)]GlcNAc(b1-3)Gal(b1-4)[Fuc(a1-3)]GlcNAc
# Summary of the method: as §1
# [10] = target: GlcNAc(b1-2)Man(a1-3)[GlcNAc(b1-2)Man(a1-6)]Man(b1-4)GlcNAc(b1-4)[Fuc(a1-6)]GlcNAc
# Summary of the method: as §1
# [11] = target: GlcNAc(b1-4)GlcNAc(b1-4)GlcNAc(b1-4)GlcNAc(b1-4)GlcNAc(b1-4)GlcNAc
# Summary of the method: as §1
# Kdn(a2-3)Gal(b1-3)GlcNAc = target: Kdn(a2-3)Gal(b1-3)GlcNAc
# Summary of the method: as §1
# [12] = target: Man(a1-2)Man(a1-3)[Man(a1-2)Man(a1-6)]Man
# Summary of the method: as §1
# [13] = target: Man(a1-2)Man(a1-3)[Man(a1-2)Man(a1-6)]Man(a1-6)[Man(a1-2)Man(a1-2)Man(a1-3)]Man(b1-4)GlcNAc(b1-4)GlcNAc
# Summary of the method: as §1
# [14] = target: Neu5Ac(a2-3)Gal(b1-3)GalNAc(b1-3)Gal(a1-4)Gal(b1-4)Glc
# Summary of the method: as §1
# [15] = target: Neu5Ac(a2-3)Gal(b1-4)GlcNAc
# Summary of the method: as §1
# [16] = target: Neu5Ac(a2-3)Gal(b1-4)[Fuc(a1-3)]GlcNAc(b1-6)[Gal(b1-3)]GalNAc
# Summary of the method: as §1
# [17] = target: Neu5Ac(a2-3)[GalNAc(b1-4)]Gal(b1-4)Glc
# Summary of the method: as §1
# [18] = target: Neu5Ac(a2-3)[GalNAc(b1-4)]Gal(b1-4)GlcNAc(b1-3)GalNAc
# Summary of the method: as §1
# Neu5Ac(b2-6)GalNAc = target: Neu5Ac(b2-6)GalNAc
# Summary of the method: as §1
# [19] = target: Fuc(a1-2)Gal(b1-3)[Fuc(a1-4)]GlcNAc
# Summary of the method: as §1
# [20] = target: Fuc(a1-2)Gal(b1-4)GlcNAc(b1-2)Man(a1-3)[Fuc(a1-2)Gal(b1-4)GlcNAc(b1-2)Man(a1-6)]Man(b1-4)GlcNAc(b1-4)GlcNAc
# Summary of the method: as §1
# [21] = target: Fuc(a1-2)Gal(b1-4)[Fuc(a1-3)]GlcNAc
# Summary of the method: as §1
# [22] = target: Fuc(a1-2)[GalNAc(a1-3)]Gal(b1-3)GlcNAc
# Summary of the method: as §1
# [23] = target: Gal(a1-3)Gal(b1-3)[Fuc(a1-4)]GlcNAc(b1-2)Man(a1-3)[Gal(a1-3)Gal(b1-3)[Fuc(a1-4)]GlcNAc(b1-2)Man(a1-6)]Man(b1-4)GlcNAc(b1-4)GlcNAc
# Summary of the method: as §1
# [24] = target: Gal(a1-3)Gal(b1-4)[Fuc(a1-3)]GlcNAc
# Summary of the method: as §1
# [25] = target: Gal(a1-4)Gal(b1-4)GlcNAc(b1-2)Man(a1-3)[Gal(a1-4)Gal(b1-4)GlcNAc(b1-2)Man(a1-6)]Man(b1-4)GlcNAc(b1-4)GlcNAc
# Summary of the method: as §1
# Gal(b1-2)Gal = target: Gal(b1-2)Gal
# Summary of the method: as §1
# [26] = target: Gal(b1-3)GalNAc(b1-4)[Neu5Ac(a2-3)]Gal(b1-4)Glc
# Summary of the method: as §1
# [27] = target: Gal(b1-3)GlcNAc(b1-3)Gal(b1-4)Glc
# Summary of the method: as §1
# [28] = target: Gal(b1-3)GlcNAc(b1-3)Gal(b1-4)[Fuc(a1-3)]GlcNAc(b1-6)[Gal(b1-3)GlcNAc(b1-3)]Gal(b1-4)Glc
# Summary of the method: as §1
# [29] = target: Gal(b1-3)[Fuc(a1-4)]GlcNAc
# Summary of the method: as §1
# [30] = target: Gal(b1-3)[Fuc(a1-4)]GlcNAc(b1-2)Man(a1-3)[Gal(b1-3)[Fuc(a1-4)]GlcNAc(b1-2)Man(a1-6)]Man(b1-4)GlcNAc(b1-4)GlcNAc
# Summary of the method: as §1
# [31] = target: Gal(b1-3)[Fuc(a1-4)]GlcNAc(b1-2)Man(a1-3)[Gal(b1-3)[Fuc(a1-4)]GlcNAc(b1-2)Man(a1-6)]Man(b1-4)GlcNAc(b1-4)[Fuc(a1-6)]GlcNAc
# Summary of the method: as §1
# [32] = target: Gal(b1-4)GlcNAc(b1-2)Man(a1-3)[Gal(b1-4)GlcNAc(b1-2)Man(a1-6)]Man(b1-4)GlcNAc(b1-4)GlcNAc
# Summary of the method: as §1
# [33] = target: GalNAc(b1-4)GlcNAc(b1-2)Man(a1-3)[GalNAc(b1-4)GlcNAc(b1-2)Man(a1-6)]Man(b1-4)GlcNAc(b1-4)GlcNAc
# Summary of the method: as §1
# [34] = target: GlcNAc(b1-3)Gal(b1-4)GlcNAc(b1-3)Gal(b1-4)GlcNAc
# Summary of the method: as §1
# Kdn(a2-3)Gal(b1-4)Glc = target: Kdn(a2-3)Gal(b1-4)Glc
# Summary of the method: as §1
# [35] = target: Man(a1-2)Man(a1-2)Man(a1-6)[Man(a1-3)]Man
# Summary of the method: as §1
# [36] = target: Neu5Ac(a2-3)Gal(b1-3)GlcNAc6S
# Summary of the method: as §1
# [37] = target: Neu5Ac(a2-3)Gal(b1-3)[Fuc(a1-4)]GlcNAc(b1-3)Gal(b1-4)[Fuc(a1-3)]GlcNAc
# Summary of the method: as §1
# [38] = target: Neu5Ac(a2-3)Gal(b1-4)GlcNAc(b1-3)Gal(b1-4)GlcNAc
# Summary of the method: as §1
# [39] = target: Neu5Ac(a2-6)Gal(b1-4)GlcNAc(b1-3)Gal(b1-4)GlcNAc(b1-3)Gal(b1-4)GlcNAc
# Summary of the method: as §1
# Neu5Ac(a2-6)GalNAc = target: Neu5Ac(a2-6)GalNAc
# Summary of the method: as §1
# [40] = target: Neu5Ac9Ac(a2-3)Gal(b1-4)GlcNAc
# Summary of the method: as §1
binder,measurement,setting,value
B1,glycan array binding signal (z-score),Fuc(a1-2)Gal(b1-3)GlcNAc,-0.642
same,glycan array binding signal (z-score),[1],-0.779
same,glycan array binding signal (z-score),[2],-0.814
same,glycan array binding signal (z-score),Fuc(a1-3)GlcNAc,-0.671
same,glycan array binding signal (z-score),[3],3.68
same,glycan array binding signal (z-score),Fuc(b1-3)GlcNAc,0.622
same,glycan array binding signal (z-score),[4],-0.718
same,glycan array binding signal (z-score),[5],0.177
same,glycan array binding signal (z-score),[6],-0.816
same,glycan array binding signal (z-score),[7],4.19
same,glycan array binding signal (z-score),Gal3S4S(b1-4)GlcNAc,3.35
same,glycan array binding signal (z-score),Gal3S6S(b1-4)GlcNAc6S,3.06
same,glycan array binding signal (z-score),Gal4S(b1-4)GlcNAc,-0.874
same,glycan array binding signal (z-score),[8],-0.113
same,glycan array binding signal (z-score),[9],3.35
same,glycan array binding signal (z-score),[10],4
same,glycan array binding signal (z-score),[11],0.267
same,glycan array binding signal (z-score),Kdn(a2-3)Gal(b1-3)GlcNAc,-0.014
same,glycan array binding signal (z-score),[12],-0.278
same,glycan array binding signal (z-score),[13],0.876
same,glycan array binding signal (z-score),[14],0.008
same,glycan array binding signal (z-score),[15],0.221
same,glycan array binding signal (z-score),[16],3.24
same,glycan array binding signal (z-score),[17],0.279
same,glycan array binding signal (z-score),[18],1.93
same,glycan array binding signal (z-score),Neu5Ac(b2-6)GalNAc,-0.725
B2,glycan array binding signal (z-score),Fuc(a1-2)Gal(b1-3)GlcNAc,-0.17
same,glycan array binding signal (z-score),[1],3.53
same,glycan array binding signal (z-score),[19],-0.18
same,glycan array binding signal (z-score),[20],3.46
same,glycan array binding signal (z-score),[21],-0.174
same,glycan array binding signal (z-score),[22],-0.175
same,glycan array binding signal (z-score),[23],12.1
same,glycan array binding signal (z-score),[24],-0.186
same,glycan array binding signal (z-score),[25],0.537
same,glycan array binding signal (z-score),Gal(b1-2)Gal,-0.185
same,glycan array binding signal (z-score),[26],-0.141
same,glycan array binding signal (z-score),[27],3.65
same,glycan array binding signal (z-score),[28],-0.152
same,glycan array binding signal (z-score),[29],-0.182
same,glycan array binding signal (z-score),[30],7.99
same,glycan array binding signal (z-score),[31],5.55
same,glycan array binding signal (z-score),[32],-0.173
same,glycan array binding signal (z-score),[33],6.19
same,glycan array binding signal (z-score),[34],-0.209
same,glycan array binding signal (z-score),Kdn(a2-3)Gal(b1-4)Glc,-0.2
same,glycan array binding signal (z-score),[35],-0.17
same,glycan array binding signal (z-score),[36],-0.167
same,glycan array binding signal (z-score),[37],-0.057
same,glycan array binding signal (z-score),[38],-0.18
same,glycan array binding signal (z-score),[39],-0.187
same,glycan array binding signal (z-score),Neu5Ac(a2-6)GalNAc,-0.177
same,glycan array binding signal (z-score),[40],-0.188
